# The supplement of paper PMC11417369
# The full ranking holds about 25,000 sequences; the median of “ln(normalized median fluorescence intensity)” is about 7.1, and the highest 2% start at about 10. This is one part of a sample in which the highest values are shown more often than they occur.
# Tested on: PfSIP2 AP2 domain 1 (GST-tagged)
# Experiment: gcPBM binding intensity (ln(normalized median fluorescence intensity)); higher = stronger DNA binding
# In short: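 GST-fused DNA-binding domains of P. falciparum, expressed in E. coli, were applied at about 25 μg on average for 1 h to an Agilent 4 × 180k array of primer-extended double-stranded 36-bp intergenic genomic probes and negative controls. Binding intensity is the highest Masliner-normalised natural-log median intensity across replicate spots of either probe orientation, measured with Alexa488 anti-GST antibody and a 488 nm scan.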
row,Sequence,gcPBM binding intensity (ln)
1,TTATTTATTTATTCATGTACGTGTATTTTTTAAAAA [XGTACX_site7915],7.28
2,AATGGGATCATGGTATGTACTTACACAAATGAATTA [XGTACX_site5389],6.82
3,ATACATATAGGATGCACACATAATTCAAATACAATA [CACACA_site651],7.73
4,TTCTTTGTAGTATATTAACACACAACTGTTTATAAT [CACACA_site9305],7.27
5,AATTGAATAAATTAAACATGCACAGATGTTCTATTT [TGCATGCA_site692],6.89
6,TATAACTTTTATAGGTGTACCCAATATTATATATAG [XGTACX_site7673],6.97
7,TGTCAATCATATAAATGTACATTTTAAATGAGGTGT [XGTACX_site7391],7.36
8,AGAATAATAAAATGGGTGCAATAGTTTTTTTTTTTT [GTGCAC_site9823],10.4
9,AAAACATAAATACATACACACATAATATATATTAAT [CACACA_site109],7.06
10,TTTTGTTATTTTTTAGTGCATATAAAGGTTGTTAAG,8.64
11,ATATGTATATATATTTGTACGTAAAATGAAATCTAA [XGTACX_site213],7.45
12,GATGTTTCTATTTTAGTGCATTTTAAATAAATAAAT,9.4
13,TCCTTTTGAACCCTTTTTCTCACAAGACCTTTATAT [TGCATGCA_negctrl_site413],7.05
14,CATACATTATAAGATACATGCATATATCTGAACATA [TGCATGCA_site797],7.02
15,AAAATACGAATATAAACATGCACCATATAGAACAAA [TGCATGCA_site925],10.7
16,TTATAAAGAATTAGGAGTACAAATGCATATATAATA [XGTACX_site6580],7.3
17,GGTATATTAAAATAGGTGCATAAAACTAAGAGAAAA [GTGCAC_site9781],11
18,ACAAAATAATTGTTTACACACCCATTTGTAATTTTA [CACACA_site3615],6.88
19,CATATATGGTTATATACATGCACCATTATATTATTA [TGCATGCA_site520],10.3
20,ATGGTATAAAAAAATACACACTTATATATATTCTTA [CACACA_site4427],6.86
21,TTTTTTTAAATATACACACACATTTATACAGATATA [CACACA_site5811],7.12
22,CTGTCTGCAGATATGGTGCATTTGTAAGATCTTACA [GTGCAC_site9870],10.4
23,TTTTAAGATATAAATTAATACTTATATATATAGATA [CACACA_negctrl_site22],6.75
24,TATACTTTATATATTTTGTATATATATTTTTTTTAT [TGCATGCA_negctrl_site530],7
25,AAATATAATATACAAAGTACTTTTTCATCTTATATA [XGTACX_site8771],6.84
